Results: the OligoGym collection

Target: TDRD10
Assay: pooled miR-30 sensor sort-seq; sequence = guide strand
Conditions: shRNA
Further: reference of the scale not given here.

Sequence | sensor-assay potency score (higher = more potent)
ATGAACATGACCACAGCCCAGG | -1.56
TTTGTGGACATCAAGAGGGTTG | -0.333
AAGTCGTCGCTGTCTAGGCTGC | -0.771
TTCACGAACAGTTTTCGCTTGT | 0.41
TTCCTCCTTAGAAATATCCAGT | -0.848
TTTAGGATGTGCAACGCCGAGT | -0.733
TCCAACACTCCATTCTTCCCAA | -0.74
AAGATTGCCAACATACACCTCT | 0.896
TTTGCTTGTATTCACGAACAGT | -0.914
TTTTGTGGACATCAAGAGGGTT | -0.194
TAGAAGGTACAGAATTTCCTCC | 0.0428
TTCTCCATTATCCAGAATCTGT | -1.03

Target: TDRD7
Assay: as above
Conditions: shRNA

Sequence | sensor-assay potency score (higher = more potent)
TAGAAGGTCACTGAGCTTGTTC | -0.0033
TTAGTTACTTTGACATTTGTGT | 0.2
TAGATTGTGGAAGATCTGCTAA | -0.00415
TATCGTACAGAACAACAAGTGG | -0.96
TTAACCACAGCACTGCATCTGG | -0.0871
TGACTTGTCACATATAGCCTTC | -0.332
TTTCTTGTAGAAACCGAGGTGG | 0.248
TAGTGTAGGGAAACCTAGCTGT | -0.0859
TTCAATGACTGTCTGCACCAGT | 0.309
TTTCCTTTGTCTCTTAACGGTG | -1.32
TAAATTATCACTCATTTCCTTA | -0.487
ATAGTCAACATAGCATACCTTT | -1.08

Target: TDRKH
Assay: as above
Conditions: shRNA

Sequence | sensor-assay potency score (higher = more potent)
TTAATATTGGCTCCTTGCCGGC | -1.54
TTGATAGTAGTAATGTCCCTTC | -0.374
TATAAGTAGATCTTTGGCCAAG | -1.04
TTGTGTACTAATTCTAGCCCAA | 0.0219
TCTGTGTCCACATCAATCCGAG | -0.281
TTTAATATTGGCTCCTTGCCGG | -0.28
TTATAAGTCTTGATAGTAGTAA | -0.315
TTGTAGGTAAAGGTGCTGCTAC | -0.223
TTGGTCTCAGTGAGCAACGTGC | -0.522
TTTTCTTCTATGTCTTCAGGAA | 0.0327
ATCTTCTGAAACTTTCTCCAGT | -0.507
ATGTCCTTCAACATGTCTGGGA | -0.897
